Sampled rows, rich in hits. Any-hit rate of the full collection: about 6.5%.
Vaccinia mCherry: vaccinia inhibition (mCherry reporter); 310,000 tested, 0.63% active; AID 720579; Potency, µM (titrated, usually from 36.5 µM), for inactives: at the highest dose activity change, negative = inhibition, actives largely listed as inhibitors; Vaccinia virus mCherry reporter infection, fluorescence; calls by dose curve; tested in A549 cells; also: potency is read from the fitted curve at half-maximal effect; nearly all actives have a fitted effect of over 35% in size
HCMV antiviral: inhibitors of human cytomegalovirus; HFF cells, HCMV-luciferase reporter, 72 h; active compounds read low; activity change, negative = inhibition, % at 57.5 µM; 410,000 tested, 4.5% active; AID 1259415; in the data active = activity change below about -60%; inconclusive = no clear call, values can overlap the other calls; inactive = above about -39%
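Human foreskin fibroblasts infected with luciferase-reporter HCMV at MOI 1 PFU/cell, compounds at two doses. Luciferase measured 72 h post infection; normalized to buffer-only basal and Salinomycin (10uM) controls.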
LASV entry inh: inhibitors of Lassa virus binding or cell entry; Lassa virus pseudotype entry inhibition, cell reporter; Potency, µM (highest dose often 37.9 µM), for inactives: at the highest dose activity change, negative = inhibition, usual class: inhibitors; 300,000 tested, 1.2% active; AID 540256; calls by dose curve; tested in HEK293 cells; also: potency is read from the fitted curve at half-maximal effect; nearly all actives have a fitted effect of over 50% in size
Vaccinia Venus: inhibitors of vaccinia virus (Venus reporter); 330,000 tested, 0.46% active; Vaccinia virus Venus reporter expression, fluorescence; Potency, µM (highest dose often 36.5 µM), for inactives: at the highest dose activity change, negative = inhibition, actives largely listed as inhibitors; AID 720580; calls by dose curve; tested in A549 cells; also: potency is read from the fitted curve at half-maximal effect; nearly all actives have a fitted effect of over 30% in size
MARV entry inh: blocks Marburg virus binding to or entry into cells; Marburg virus pseudotyped entry inhibition, cell reporter; Potency, µM (doses to about 37.8 µM), for inactives: top-dose activity change, negative = inhibition, usual class: inhibitors; 300,000 tested, 1.8% active; AID 540276; calls by dose curve; tested in HEK293 cells; also: potency is read from the fitted curve at half-maximal effect
FMDV inh: foot and mouth disease virus antiviral activity. FMDV antiviral cell-based qHTS. Potency, µM (series often up to 57.9 µM), for the others: at the top dose activity change, negative = inhibition, most hits filed as inhibitors. 410,000 tested, 1.2% active; calls by dose curve; tested in HEK293T cells; also: read-out not given here; potency is read from the fitted curve at half-maximal effect; nearly all actives have a fitted effect of over 45% in size
Active calls of the source: *; i = inactive; ? = inconclusive; . = no result shown; [ ] = another dose, or the depositor's remark. % is scaled to controls: 0 for no effect and ±100 for the full control effect.

SMILES | Vaccinia mCherry | HCMV antiviral | LASV entry inh | Vaccinia Venus | MARV entry inh | FMDV inh
CSc1ccc(NC(=O)Nc2cc(C)ccn2)cc1 | -13% | 6 | 7.1µM* | -11% | 7.1µM* | -43%
CCOC(=O)c1[nH]c(C)c(C(=O)Nc2ccc3c(c2)OCCO3)c1C | i | -74* | -3% | -14% | 22% | 0%
Cc1cc(C)n2cc(CSc3nnnn3-c3ccc(Cl)cc3)nc2n1 | . | -24 | 3% | ? | -3% | -28%
Cc1ccc(C(=O)/C=C/c2cc(C#N)n(C)c2C)cc1 | -6% | -85* | 1% | -19% | -5%[46.1 µM] | -25%
CC(=O)C1=C(c2ccc(Br)cc2)C(=O)c2ccccc2C1=O | -15% | ? | 2.5µM* | 6% | 5.2µM* | 3.2µM*
Cc1nc2ccccc2n1CC(O)COCC1CC=CCC1 (configuration not stated) | . | -81* | -3% | ? | -24% | ?
Cc1ccccc1-n1c(/C=C/c2ccc(N(C)C)cc2)nc2ccccc2c1=O | -14% | -82* | ? | 10% | . | -26%
CC(=O)O[C@H]1[C@H]2O[C@]23[C@@H]2CC[C@]4(O)C[C@@H](O)CC[C@]4(C)C2CC[C@]3(C)[C@H]1c1ccc(=O)oc1 (some centres not stated) | 32µM* | . | . | 0.032µM* | . | ?
CCOC(=O)CCCc1ccc(/C(C)=N/NC(=S)NC)cc1 | . | -95* | . | . | 6% | -21%
Cc1nn(Cc2c(F)c(F)c(F)c(F)c2F)c(C)c1NC(=O)c1nn(C)cc1[N+](=O)[O-] | -7% | -33 | -24%[14.3 µM] | -28% | 2% | -21%
O=C(/C=C/c1ccccc1)Nc1ccc(CN2CCOCC2)cc1 | . | -27 | . | . | . | 33%
COc1cc(-c2cc(C)c3c(OC)ccc(OC)c3n2)cc2c1OCCN(C(=O)CCn1ccc(C)n1)C2 | -12% | . | . | -2% | . | -13%
Cc1ccc(C)c(NC(=O)CCCN2C(=O)C(c3ccccc3)Oc3cccnc32)c1 (configuration not stated) | -6% | -15 | ? | -6% | . | -10%
O=C(NCc1ccco1)c1cc2ccccc2c(=O)o1 | i[1.46 µM] | -36 | ? | -9% | 20% | 31%
O=C1OC(c2cc(I)c(O)c(I)c2)(c2cc(I)c(O)c(I)c2)c2ccccc21 | . | 3 | . | . | . | .
O=C(CSC1c2ccccc2-c2ccccc21)N/N=C/c1ccc(C(=O)O)cc1 | -2% | -34 | -2%[46.1 µM] | -4% | -15%[46.1 µM] | -17%
O=[N+]([O-])c1ccc(C[n+]2ccc(Cc3ccccc3)cc2)cc1 | ? | -74* | -22% | -2% | -5% | -28%
O=C(Nc1ccc2nc(SCC(=O)N3CCc4ccccc43)sc2c1)c1ccc(Cl)cc1 | ? | -93* | ? | -30% | 7%[46.1 µM] | 6%
CCN(c1ccccc1)S(=O)(=O)c1c(-c2ccc(C)cc2)csc1C(=O)OC | -6% | -67* | ? | -6% | . | -15%
Cc1nn2c(=O)cc(COC(=O)c3cccc(NC(=O)CCc4ccccc4)c3)nc2s1 | i | 56 | 11%[46.1 µM] | -15% | . | 3%
Cc1ccc(C(=O)NNC(=O)c2cccc(S(=O)(=O)N3CCOCC3)c2)cc1 | . | 2 | . | . | . | -8%
Cc1c(C(=O)N(C)Cc2nccs2)sc2ncnc(NCC3CCCO3)c12 (configuration not stated) | -9% | . | . | -7% | . | -19%
Cc1nn2c(N3CCN(C4CCCC4)CC3)cc(C(C)(C)C)nc2c1-c1ccccc1 | . | -1 | -2% | . | 8% | 10%
O=C(NCc1nnc2n1CCN(Cc1cccc(C(F)(F)F)c1)CC2)c1ccncc1 | -10% | . | . | -7% | . | -12%
Cc1ccc(Nc2cc(C)nc3ccc(C)cc23)cc1 | ? | -39 | ? | ? | 11µM* | -28%
SMILES | Vaccinia mCherry | HCMV antiviral | LASV entry inh | Vaccinia Venus | MARV entry inh | FMDV inh
O=C1CCCc2cc3c(cc21)CC1(C3)Cc2cc3c(cc2C1)C(=O)CCC3 | -10% | -81* | . | ? | . | ?
O=C(CSc1ccc(-c2cccs2)nn1)Nc1cccc(F)c1 | -27% | -29 | -11%[46.1 µM] | -23% | . | -24%
Cc1[nH]c2ccccc2c1/C=N/NC(=O)C1CC1(c1ccccc1)c1ccccc1 (configuration not stated) | ? | -21 | ? | 11µM* | ? | 40µM*
CCCCn1c(SCc2nc3ccccc3s2)nc2cc(S(N)(=O)=O)ccc21 | -23% | 35 | ? | ? | 1.8µM* | -22%
O=C(Cc1nc(=O)c2ccccc2s1)Nc1ccccc1 | . | -106* | ? | . | ? | 64%
CN1CCN(c2ncnc3ccc(-c4cccc(NS(C)(=O)=O)c4)cc23)CC1 | . | . | . | . | . | 0%
N[C@@H]1CCc2cc(O)c(O)cc2C1 | . | . | . | . | 5% | .
COc1ccc(Cl)cc1C(=O)NNC(=O)CSc1nncn1C | -19% | -91* | 14%[46.1 µM] | 12% | 16%[46.1 µM] | 41%
CC(C)Oc1ccc(C(=O)Nc2nc3ccccc3[nH]2)cc1 | 52% | -60* | 1.1µM* | -5% | ? | 7.9µM*
CN(CCNC(=O)c1ccc(/C=N\O)nc1)Cc1ccccc1 | . | . | . | . | 9% | .
COc1ccc(/C=N/Nc2nccnc2Cl)cc1 | -13% | 108 | 8.2µM* | -7% | ? | .
CC1(C)CC(=O)c2cc(OCC(=O)NCCCN3CCN(c4ccc(F)cc4)CC3)ccc2O1 | . | ? | ? | . | 23µM* | ?
CCOc1ccc(-n2nc(CO)c(C(=O)NCCCc3ccccc3)n2)cc1 | 0% | 31 | -1%[46.1 µM] | -9% | -26%[46.1 µM] | 9%
CCOC(=O)c1c(C)[n+](-c2ccc(C)cc2)c(CC)c2cc(OC)c(OC)cc12 | . | -81* | . | . | . | -23%
CCOC(=O)C1(C(=O)OCC)Cc2ccc(C(C)=O)cc2C1 | . | . | ? | . | -20%[14.2 µM] | .
O=C(NCc1ccc(F)c(F)c1)c1ccc(-c2ccc(F)c(F)c2)c2ccoc12 | -28% | -8 | . | -20% | . | -21%
NC1(C(=O)O)CCc2cc(C(=O)O)ccc21 (configuration not stated) | -13% | . | -13% | -11% | 23% | -13%
O=C([O-])c1cc(-c2ccccc2)cc(-c2ccccc2)[n+]1Cc1ccccc1 | . | -79* | . | . | . | .
C=CC(C1=CC(=O)C(OC)=CC1=O)c1ccc(O)cc1 (configuration not stated) | i | . | . | -29% | . | 13%

Screens from PubChem BioAssay.
